# Source: PubChem BioAssay (NCATS)
# Results filed as inconclusive are left out. A call without a number means that no potency is given here. Active and inactive are the calls of the source. The call rests on the fitted dose curve; in most records, active means well fitted curve in the direction sought with a large enough effect; inconclusive means small, poorly fitted or top-dose-only effect, or another doubt; inactive means no such curve, though single readings can be large; an effect the other way counts as inactive or inconclusive.
# Tests used:
# [1] = Cell Viability - LYMP1-003 - Assay at 40 hr (AID 964); further: nearly all actives have a fitted effect of over 60% in size
# Procedure, shortened: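 LYMP1-003 human lymphoblastoid cells, 2500/well, preincubated 5 h at 37 C, then treated with compound for 40 h at 37 C. Intracellular ATP read by CellTiter-Glo luminescence after 30 min at room temperature; AC50 from Hill-equation fits.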
# [2] = Cell Viability - LYMP2-003 (AID 965);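 further: cells exposed to compounds for 24 h before reading; nearly all actives have a fitted effect of over 50% in size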
# Procedure, shortened: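 Human lymphoblastoid cells (2500/well) were pre-incubated 5 hr at 37 C, then exposed to compounds over a concentration range for 24 hr at 37 C. Intracellular ATP was read by CellTiter-Glo luminescence; AC50 came from Hill-equation fits.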
# [3] = Cell Viability - LYMP2-004 (AID 966); further: nearly all actives have a fitted effect of over 65% in size
# Procedure, shortened: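 Lymphoblastoid LYMP2-004 cells, 2500 per well, were preincubated for 5 hr and then treated with compound for 24 h at 37 C in complete medium. Viability was read as cellular ATP by CellTiter-Glo luminescence, and AC50 values were taken from Hill fits to concentration-response data.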
# [4] = Cell Viability - LYMP2-009 (AID 968); further: nearly all actives have a fitted effect of over 55% in size
# [5] = Cell Viability - LYMP2-011 (AID 969); further: nearly all actives have a fitted effect of over 60% in size
# Procedure, shortened: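 2500 cells/well in complete medium, compound-treated 24 h at 37 C. Viability read as intracellular ATP by CellTiter-Glo luminescence after 30 min at room temperature. AC50 from Hill fits of qHTS concentration-response data.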
# [6] = Cell Viability - LYMP2-013 (AID 970); further: nearly all actives have a fitted effect of over 55% in size
# Procedure, shortened: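 Human lymphoblastoid LYMP2-013 cells, 2500/well, treated 24 h at 37 C in complete medium; viability as intracellular ATP by CellTiter-Glo luminescence after 30 min. AC50 from Hill fits of qHTS concentration-response.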
# [7] = Cell Viability - LYMP2-017 (AID 972); further: nearly all actives have a fitted effect of over 55% in size
# Procedure, shortened: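 LYMP2-017 human lymphoblastoid cells (2500/well) settled 5 hr at 37 C, then exposed to compound 24 hr at 37 C in complete medium. Viability taken as intracellular ATP by CellTiter-Glo luminescence after 30 min at RT; AC50 from Hill fits.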
# [8] = Cell Viability - LYMP2-019 (AID 973); further: nearly all actives have a fitted effect of over 55% in size
# Procedure, shortened: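 Human lymphoblastoid LYMP2-019 cells (2500/well) preincubated 5 h at 37 C, then treated 24 h at 37 C in complete medium. Viability by CellTiter-Glo ATP luminescence after 30 min at room temperature; AC50 from Hill fits.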
# [9] = Cell Viability - LYMP2-021 (AID 974)
# Procedure, shortened: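 Human lymphoblastoid LYMP2-021 cells, 2500/well in complete medium, treated 24 hours at 37 C. Intracellular ATP by CellTiter-Glo luminescence (30 min, RT); AC50 from Hill fits of concentration-response.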
# [10] = Cell Viability - LYMP2-023 (AID 975); further: nearly all actives have a fitted effect of over 55% in size
# Procedure, shortened: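 LYMP2-023 human lymphoblastoid cells, 2500/well, preincubated 5 hr at 37 C, then compound-treated 24 hr at 37 C in complete medium. CellTiter-Glo luminescence (ATP) after 30 min at room temperature; AC50 from Hill-equation fits; tetraoctylammonium bromide positive control.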
# [11] = Cell Viability - LYMP2-025 (AID 976)
# Procedure, shortened: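 Human lymphoblastoid LYMP2-025 cells, 2500/well, exposed 24 h at 37 C in complete medium in 1536-well qHTS. Viability as cellular ATP by CellTiter-Glo luminescence; AC50 from Hill fits of concentration-response data.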
# [12] = Cell Viability - LYMP2-002 (AID 977)
# Procedure, shortened: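 Cytotoxicity is scored as concentration-dependent loss of cellular ATP in a human lymphoblastoid line after 24 hr compound treatment at 37 C. AC50 is obtained by modelling concentration-response data with the Hill equation.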
# [13] = Cell Viability - LYMP2-006 (AID 978); further: nearly all actives have a fitted effect of over 60% in size
# Procedure, shortened: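 Human lymphoblastoid cells, 2500 per well, were preincubated 5 hr at 37 C, then exposed to compounds for 24 hr at 37 C in complete medium. Viability was read as intracellular ATP by CellTiter-Glo luminescence; AC50 from Hill-equation fits of qHTS concentration-response data.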
# [14] = Cell Viability - LYMP2-007 (AID 979);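 further: cells exposed to compound for 24 h before reading; nearly all actives have a fitted effect of over 60% in size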
# Procedure, shortened: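 Human lymphoblastoid LYMP2-007 cells (2500/well) preincubated 5 h at 37 C, then treated 24 h at 37 C in complete medium. Viability by CellTiter-Glo ATP luminescence after 30 min at room temperature; AC50 from Hill fits.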
# [15] = Cell Viability - LYMP2-008 (AID 980); further: nearly all actives have a fitted effect of over 60% in size
# Procedure, shortened: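 LYMP2-008 lymphoblastoid cells (2500/well) plated 5 h, then treated 24 h at 37 C in complete medium. Viability read as intracellular ATP by CellTiter-Glo luminescence after 30 min at room temperature; AC50 from Hill fits.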
# [16] = Cell Viability - LYMP2-010 (AID 981); further: nearly all actives have a fitted effect of over 55% in size
# Procedure, shortened: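 Human lymphoblastoid LYMP2-010 cells (2500/well) treated 24 h at 37 C in complete medium; viability read as intracellular ATP by CellTiter-Glo luminescence. AC50 from Hill fits of concentration-response data; tetraoctylammonium bromide positive control.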
# [17] = Cell Viability - LYMP2-012 (AID 982)
# [18] = Cell Viability - LYMP2-014 (AID 983); further: nearly all actives have a fitted effect of over 50% in size
# Procedure, shortened: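 LYMP2-014 human lymphoblastoid cells, 2500/well, treated 24 h at 37 C in complete medium; viability by CellTiter-Glo ATP luminescence after 30 min at room temperature. AC50 from Hill fits of qHTS concentration-response; tetraoctylammonium bromide positive control.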
# [19] = Cell Viability - LYMP2-016 (AID 984); further: nearly all actives have a fitted effect of over 55% in size
# Procedure, shortened: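 Human lymphoblastoid cells (LYMP2-016), 2500/well in complete medium, preincubated 5 hr at 37 C, then compound-treated 24 hr at 37 C. Intracellular ATP read by CellTiter-Glo luminescence after 30 min at room temperature; AC50 from Hill-equation concentration-response fits.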
# [20] = Cell Viability - LYMP2-005 (AID 967)
# Procedure, shortened: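 CellTiter-Glo luminescence (cellular ATP) read-out; LYMP2-005 lymphoblastoid cells, 2500/well, 5 h pre-incubation, then 24 h compound exposure at 37 C in complete medium. Tetraoctylammonium bromide positive control; AC50 by standard Hill fit.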
# Potency means the concentration at half of the fitted maximal effect.
Compound,Potency [1],Potency [2],Potency [3],Potency [4],Potency [5],Potency [6],Potency [7],Potency [8],Potency [9],Potency [10],Potency [11],Potency [12],Potency [13],Potency [14],Potency [15],Potency [16],Potency [17],Potency [18],Potency [19],Potency [20]
CC(C)(C)CC(C)(C)c1ccc(OCCOCC[N+](C)(C)Cc2ccccc2)cc1,31.6 µM (active),39.8 µM (active),39.8 µM (active),31.6 µM (active),31.6 µM (active),25.1 µM (active),31.6 µM (active),39.8 µM (active),31.6 µM (active),39.8 µM (active),39.8 µM (active),25.1 µM (active),25.1 µM (active),25.1 µM (active),31.6 µM (active),31.6 µM (active),20 µM (active),31.6 µM (active),31.6 µM (active),
CN(C)/N=N/c1nc[nH]c1C(N)=O,inactive,inactive,inactive,inactive,inactive,inactive,inactive,inactive,inactive,inactive,inactive,inactive,inactive,inactive,inactive,inactive,inactive,inactive,inactive,inactive
CC(=O)O[C@]1(C(C)=O)CC[C@H]2[C@@H]3C[C@H](C)C4=CC(=O)CC[C@]4(C)[C@H]3CC[C@@]21C,inactive,,31.6 µM (active),39.8 µM (active),39.8 µM (active),31.6 µM (active),31.6 µM (active),,39.8 µM (active),,,,39.8 µM (active),39.8 µM (active),39.8 µM (active),31.6 µM (active),31.6 µM (active),,39.8 µM (active),
O=C1OC(c2ccc(O)cc2)(c2ccc(O)cc2)c2ccccc21,inactive,inactive,inactive,inactive,inactive,inactive,inactive,inactive,inactive,inactive,inactive,inactive,inactive,inactive,inactive,inactive,inactive,inactive,inactive,inactive
CC(O)C(=O)O (configuration not stated),inactive,inactive,inactive,inactive,inactive,inactive,inactive,inactive,inactive,inactive,inactive,inactive,inactive,inactive,inactive,inactive,inactive,inactive,inactive,inactive
CC/C(=C(/CC)c1ccc(O)cc1)c1ccc(O)cc1,,inactive,inactive,inactive,inactive,inactive,inactive,inactive,inactive,inactive,inactive,inactive,inactive,inactive,inactive,,,inactive,inactive,inactive
NC(=NCCCCCCN=C(N)/N=C(\N)Nc1ccc(Cl)cc1)/N=C(\N)Nc1ccc(Cl)cc1,31.6 µM (active),,,50.1 µM (active),39.8 µM (active),39.8 µM (active),39.8 µM (active),,39.8 µM (active),50.1 µM (active),,,39.8 µM (active),39.8 µM (active),39.8 µM (active),39.8 µM (active),39.8 µM (active),39.8 µM (active),50.1 µM (active),
Oc1ccc(O)cc1,12.6 µM (active),39.8 µM (active),39.8 µM (active),50.1 µM (active),39.8 µM (active),,39.8 µM (active),,50.1 µM (active),inactive,inactive,,,,50.1 µM (active),39.8 µM (active),50.1 µM (active),inactive,inactive,39.8 µM (active)
CCCCCCc1ccc(O)cc1O,,inactive,,inactive,inactive,inactive,inactive,inactive,inactive,inactive,inactive,inactive,inactive,inactive,inactive,inactive,inactive,inactive,inactive,inactive
Oc1c(I)cc(Cl)c2cccnc12,39.8 µM (active),,,,,,,,,,inactive,,,,,50.1 µM (active),,,,
Oc1c(Cl)cc(Cl)cc1Sc1cc(Cl)cc(Cl)c1O,39.8 µM (active),,,50.1 µM (active),,50.1 µM (active),,,39.8 µM (active),,,,,,31.6 µM (active),50.1 µM (active),,,39.8 µM (active),inactive
